The whole screen tested about 370,000 compounds, of which about 2,400 (0.65%) were called active. This is one part of a sample in which actives are shown more often than they occur.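 The calls were made as follows: active = inhibition above the screen-wide mean plus 3 SD (cut at about 13% in these data); inactive = the rest.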

The test deals with HIV-1 integrase (with human LEDGF/p75). In words: blockers of LEDGF/p75-dependent integrase strand transfer – biochemical, TR-FRET, high throughput, primary screen (AID 743269).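 Also: signal is the Cy5 over europium emission ratio at 671 and 618 nm; 0% = plate median of compound wells.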 The following applies: TR-FRET IN-LEDGF/p75 DNA integration, Eu/Cy5; at 3.7 µM; hits give high values. Background: In TR-FRET formats the signal depends on donor and acceptor labels being close together.
On to `Cc1cc(N2CCNC[C@@H]2C)ccc1N1CC[C@H](O)C1`, for which the inhibition (usually the change of the read-out against control, counted positive when it falls) was 7.07% (inactive). As to `CCC(C)(O)C(=O)OC1C(=O)OC2CC3C(C)=CC(=O)C(O)C3(C)C3C4(O)OCC23C1C(C)C4O` (stereo not given), the inhibition is -3.3% (inactive). `CC(C)Nc1nc(Cl)nc(NC(C)C)n1`: the inhibition is -1.42% (inactive). As for `Cc1ccccc1CCC[C@@H](CC1CCCCC1)CN(C)C(=O)Oc1ccccc1`, the inhibition was -1.47% (inactive). `COC(=O)C(O)(c1ccc(NC(=O)c2ccco2)c(OC)c1)C(F)(F)F` (stereo not given): the inhibition was -2.33% (inactive). For `Clc1ccc([C@@H]2CC3CCC2N3)cn1` (stereo not given in full), the inhibition is 4.15% (inactive). Consider `CCC(C)NC1(c2ccccc2)CCCCC1` (stereo not given), for which the inhibition is 2.52% (inactive).

As to `CCN(CC)C(=O)[C@@H]1C=C2c3cccc4[nH]c(Br)c(c34)C[C@H]2N(C)C1`, the inhibition was 1.36% (inactive). For `CCOC(=O)c1c(N)n(Cc2ccccc2)c2nc3ccccc3nc12`, the inhibition was 32.8% (active). With `COc1ccc2c(c1)[C@@]13CCCCC1[C@@H](C2)NCC3` (stereo not given in full), the inhibition was -1.92% (inactive). For `Cc1cc(C=C2C(=O)NC(=O)NC2=O)c(C)n1-c1ccncc1`, the inhibition was 3.8% (inactive). As for `O=S(=O)(c1ccccc1)N1CCC2CCNC2C1` (stereo not given), the inhibition is 5.81% (inactive).

Consider `O=C(N/N=C/c1c(O)n(C2CC2)c(=S)[nH]c1=O)c1ccccc1`, for which the inhibition is -7.23% (inactive). `COc1ccc(N2C(=O)/C(=C/c3ccco3)C(=O)NC2=S)cc1`: the inhibition is 59.1% (active). Regarding `Cc1cccc(-n2c(O)c(C=NC34CN5CN(CN(C5)C3)C4)c(=O)[nH]c2=O)c1`, the inhibition is -3.72% (inactive). With `C[N+]12CN3CN(CN(C3)C1)C2`, the inhibition is -0.49% (inactive). On to `CS(=O)(=O)N1CCC2CCNC2C1` (stereo not given), for which the inhibition is -2.54% (inactive). With `O=C1NC(=O)N(Cc2ccco2)C(=O)/C1=C\c1ccc(-c2ccc(F)cc2)o1`, the inhibition was 73.2% (active).

Turning to `CCOc1cccc(=NC2CCCCC2)c2c(C)[nH]c(C)c12`, the inhibition is 36.3% (active). With `COc1cc(OC)cc(C(=O)NCCN2CCC3(CC2)C(=O)NCN3c2ccccc2)c1` the figure was 4.72% (inactive); with `CCOC(=O)c1cccc(C2=C(CNC(=O)c3ccncc3)[C@H]3CC[C@@H](C2)N3Cc2ccccc2)c1`, -5.73% (inactive); with `CCN1C(=O)C(=Cc2c(C)n(CC(=O)NCC3CCCO3)c3ccccc23)C(=O)N(CC)C1=S` (stereo not given), -2.24% (inactive). With `Cc1cc(/C=C2/C(=O)NC(=O)N(Cc3ccco3)C2=O)c(C)n1-c1ccc(C(=O)O)cc1`, the inhibition is 86% (active). With `COc1cc(Cn2c(N)c(C(=O)NCc3ccco3)c3nc4ccccc4nc32)cc(OC)c1OC` the figure was 1.57% (inactive); with `Brc1ccc2c(c1)CNCc1cnnn1-2`, 6.88% (inactive). With `Cc1ccnc(-n2c(C)cc(/C=C3\C(=O)NC(=S)N(C)C3=O)c2C)c1` the figure was 1.59% (inactive); with `Cc1c(C(=O)O)cccc1-n1c(C)cc(/C=C2\C(=O)NC(=O)N(c3ccc4c(c3)OCO4)C2=O)c1C`, 15.4% (active); with `COP(=O)(Sc1ccccc1)C(Cc1ccccc1)NC(=O)OCc1ccccc1` (stereo not given), 4.08% (inactive). The value for `CO[C@H]([C@H](C)/C=C/N(C)C=O)[C@@H](C)C(=O)CC[C@H](C)[C@H](O)[C@H](C)[C@H]1OC(=O)/C=C/C(C)=C/[C@H](O)[C@H](OC)C[C@@H]2C=CC[C@@H](C[C@H](OC)[C@@]3(CO3)[C@@H](OC)C[C@@H](OC)[C@@H]1C)O2` was 0.17% (inactive).

Take `O=P(OC1=CCCCC1)(c1ccccc1)c1ccccc1`: the inhibition is 6.63% (inactive).

Values taken from PubChem BioAssay AID743269 (The Scripps Research Institute Molecular Screening Center, 2014).
